Measured values: PubChem BioAssay AID463110 (The Scripps Research Institute Molecular Screening Center, 2010)
The other results are listed elsewhere or left out. Values without a mark were called inactive. The source made the active and inactive calls.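 Rule for the calls: active = inhibition of the enzyme GSTO1 above about 75% (limit read from the data); inactive = inhibition below that limit.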

molecular target: Glutathione S-transferase omega-1 (Homo sapiens) (UniProt P78417); assay: inhibitors of purified human GSTO1, late-stage follow-up, biochemical, gel ABPP, SE-Rh probe, percent inhibition (AID 463110); details: recombinant GSTO1, gel ABPP SE-Rh probe fluorescence; at 1 µM; stronger effect = higher value
Sequence (P78417 whole entry, looked up): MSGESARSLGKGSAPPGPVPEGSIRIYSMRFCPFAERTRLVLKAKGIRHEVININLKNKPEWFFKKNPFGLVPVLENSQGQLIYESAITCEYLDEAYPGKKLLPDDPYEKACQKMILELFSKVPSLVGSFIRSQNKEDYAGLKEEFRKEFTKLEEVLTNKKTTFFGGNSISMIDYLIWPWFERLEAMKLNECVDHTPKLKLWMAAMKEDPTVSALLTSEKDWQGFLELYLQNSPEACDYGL

Compound | inhibition
Cc1ccc(N(Cc2cc(=O)[nH]c3ccccc23)C(=O)CCl)cc1 | 36%
O=c1cc(CCl)nc2scc(-c3ccccc3)n12 | 82% (active)
CCC1(CC)Cc2ccccc2-c2nc(CCl)[nH]c(=O)c21 | 79% (active)
O=C(c1[nH]ncc1-c1ccc(Cl)cc1)C1CO1 (stereo not given) | 29%
COc1ccc(C(C(=O)NC2CCCCC2)N(C(=O)CCl)c2ccccc2Cl)cc1 (stereo not given) | 23%
